Screens: PubChem BioAssay, National Center for Advancing Translational Sciences (NCATS)
Sampled rows, rich in hits. Any-hit rate of the full collection: about 19%.
IL-1B inflam inh: blocks inflammasome-driven IL-1 beta release; THP-1 LPS/ATP IL-1B secretion, AlphaLISA, 16 h; active compounds read low; hit rate 4.7% among 360,000; AID 743279; activity change, % at 57.5 µM; in the data active = activity change below about -50%; inconclusive = mostly about -30% to -49%
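Secreted IL-1B measured by AlphaLISA bead assay after 16 h compound exposure of THP-1 cells; compounds (final up to 57.5 uM) added 1 h before LPS (250 ng/mL) and ATP (1.25 mM) stimulation; lower signal means less secretion.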
uPA surface inh: cell surface uPA generation inhibition. cell surface uPA generation assay, qHTS. Potency, µM (top dose mostly 38.3 µM), without a hit: top-dose activity change, negative = inhibition, most hits filed as inhibitors. hit rate 0.31% among 330,000. AID 540303; active = well fitted inhibition curve with a large enough effect; inconclusive = small, poorly fitted or top-dose-only effect; inactive = no such curve, though single readings can be large or run the other way; tested in mouse RAW 264.7 cells; also: potency is read from the fitted curve at half-maximal effect; nearly all actives have a fitted effect of over 55% in size
TDP1 cell noCPT: qHTS for Inhibitors of human tyrosyl-DNA phosphodiesterase 1 (TDP1): qHTS in cells in absence of CPT | DT40 Tdp1-/- hTDP1 cells, no CPT, ATP luminescence, 48 h | Potency, µM (highest dose often 46.2 µM), inactives show at the highest dose activity change, negative = growth inhibition, most hits filed as inhibitors | hit rate 15% among 420,000 | AID 686978, 2013; also: potency is read from the fitted curve at half-maximal effect; nearly all actives have a fitted effect of over 55% in size
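Luminescent ATP content (CellTiter-Glo) served as the growth readout. Knockout chicken DT40 cells expressing human TDP1 were exposed to compounds without camptothecin for a minimum 48 hr at 37 °C.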
HT1080 IDH1KD tx: HT-1080 IDH1 knockdown cell toxicity (counter line) | HT-1080 IDH1 knockdown viability, ATP luminescence, 48 h | Potency, µM (highest dose often 46.1 µM), for inactives: top-dose activity, negative = toxicity, actives largely listed as cytotoxic | hit rate 2% among 360,000 | AID 686971;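 also: potency is read from the fitted curve at half-maximal effect; 0% = DMSO wells and -100% = cell-free medium wells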
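Knockdown cells (IDH1KD HT-1080) received compounds 2 h after plating at 750 cells/well and were kept 48 h at 37 °C in 5% FBS RPMI. A CellTiter-Glo luminescence read gave % activity for curve fitting.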
DT40 TDP1 CPT: DT40-hTDP1 cell growth loss with CPT. Potency, µM (top dose mostly 46.2 µM), without a hit: at the highest dose activity change, negative = growth inhibition, usual class: inhibitors. AID 686979. hit rate 12% among 420,000. chicken DT40 Tdp1-/-;hTDP1 cells + 20 nM CPT, ATP luminescence, 48 h; also: potency is read from the fitted curve at half-maximal effect; nearly all actives have a fitted effect of over 55% in size
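Cell growth measured by CellTiter-Glo luminescence after a minimum 48 h, 37 C compound exposure with 20 nM CPT in Tdp1-knockout DT40 cells stably expressing hTDP1, seeded 400/well; qHTS titration format.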
HT1080NT lethal: kills 2HG-producing HT-1080-NT fibrosarcoma cells | AID 686970 | Potency, µM (titrated, usually from 46.1 µM), inactives show top-dose activity, negative = less viability, usual class: cytotoxic | HT-1080-NT fibrosarcoma viability, CellTiter-Glo ATP luminescence, 48 h | hit rate 1.6% among 360,000;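 also: NT is the 2HG producing partner of a matched IDH1 knockdown line; potency is read from the fitted curve at half-maximal effect; 0% = DMSO-treated cells and -100% = media-only wells without cells; nearly all actives have a fitted effect of over 55% in size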
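Read-out is CellTiter-Glo luminescence after 10 minutes at room temperature, following 48 hours' compound treatment of HT-1080-NT cells (750 cells/well, RPMI, 5% FBS, 37 degrees C).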
Starred values were filed as active, the others as inactive; ? = inconclusive; / = no result given. Unless noted, calls follow the shape of the dose curve; as a rule, active = well fitted curve in the direction sought with a large enough effect; inconclusive = small, poorly fitted or top-dose-only effect, or another doubt; inactive = no such curve, though single readings can be large; an effect the other way counts as inactive or inconclusive. Unless noted, % is scaled to controls: 0 for no effect and ±100 for the full control effect.

SMILES	IL-1B inflam inh	uPA surface inh	TDP1 cell noCPT	HT1080 IDH1KD tx	DT40 TDP1 CPT	HT1080NT lethal
COc1ccc(-c2cc(C)no2)cc1S(=O)(=O)Nc1ccccc1	-11.9	?	9.2µM*	16.4µM*	25.9µM*	?
O=C(Nc1ccccc1NC(=O)c1ccccc1Cl)c1ccccc1Cl	0.0	2.3%	-26.7%	0.6%	-10.8%	-4.6%
COc1ccc(NC(=O)CCCn2c(=O)c3cccn3c3ccccc32)c(OC)c1	/	/	10.3µM*	/	13µM*	/
c1ccc([C@H]2CNCCN2CCc2cccc3ccccc23)cc1	0.0	-6.4%	20.6µM*	-27.4%	?	?
Fc1ccc(-n2cc(-c3ccccc3)[n+]3c2SCC3)cc1	38.3	-17.7%	?	?	-29.7%	-3.5%
CCCOc1cccn2c(N(C=O)Cc3ccc(OC)cc3)c(CC)nc12	8.8	/	?	2.3%	16.4µM*	1.0%
COc1ccc(CNS(=O)(=O)c2ccc3c(c2)CCN3C(=O)C2CC2)cc1	16.5	-6.9%	?	-8.6%	?	-25.6%
FC(F)(F)c1ccccc1-n1c(CN2CCCCC2)n[nH]c1=S	32.7	2.7%	-19.2%	12.0%	0.3%	-0.4%
O=C(OCC(=O)N1CCCC1=O)c1ccc(O)cc1O	-7.9	-1.0%	-19.8%	6.0%	3.2%	1.2%
NS(=O)(=O)c1ccc(N/N=C/c2cn(-c3ccccc3)nc2-c2cccs2)cc1	-60.7*	-9.6%	2.91µM*	20.6µM*	5.17µM*	23.1µM*
CCOC(=O)Cn1nc(NC(=O)c2cc(OC)cc(OC)c2)cc1C	-2.7	-3.5%	?	2.0%	?	0.5%
CCOC(=O)Cn1ccc(NC(=O)c2ccc3c(c2)OCO3)n1	-95.3*	?	?	1.1%	?	1.1%
CN(CCCN(Cc1ccc(Cl)cc1)c1ccc(Br)cn1)C(=S)NCCCc1cnc[nH]1	/	/	?	/	12.6µM*	/
Cc1ccccc1-c1noc(CNC(=O)c2ccco2)n1	32.6	0.1%	5.9%	12.2%	39.5%	17.1%
CC(=O)Nc1ccc(-c2ccnc3c2CC(C(=O)Nc2ccc(Cl)c(C(F)(F)F)c2)O3)cc1 (stereo not drawn)	?	/	?	?	20.6µM*	?
N#CC(C#N)=C1NC2(CCCCC2)Cc2ccccc21	4.8	-8.7%	-0.1%	-1.7%	-12.8%	-1.0%
Cc1onc(-c2c(Cl)cccc2Cl)c1-c1nnc(-c2ccc(Cl)cc2)o1	-1.2	4.1%	16.4µM*	-28.5%	?	-20.7%
O=C(NCc1ccco1)c1cnn2c1NC(c1ccc(Br)cc1)CC2C(F)(F)F (stereo not drawn)	-28.5	3.1%	4.11µM*	?	4.11µM*	?
Cc1[nH]n(-c2ccc(Br)cc2)c(=O)c1/C=N/NC(=O)c1ccccc1	80.2	6.31µM*	2.91µM*	?	4.61µM*	?
CC1CCc2c(sc(NC(=O)c3cccs3)c2C(=O)O)C1 (stereo not drawn)	?	3.98µM*	?	?	?	?
COc1ccccc1-c1cn[nH]c1-c1ccc(OCc2ccccc2F)cc1O	-101.0*	3.7%	14.6µM*	?	18.4µM*	?
CCn1c(SCC(=O)NC2CCCCC2)nnc1-c1ccccc1F	3.0	-0.1%	-7.0%	18.3%	1.2%	-16.5%
O=C1NC[C@H](Cc2ccccc2)N(C[C@@H]2CCCN2C[C@H](Cc2ccc(O)cc2)N2C[C@H](Cc3ccc(O)cc3)N(CCc3ccccc3)C(=O)C2=O)C1=O	-19.6	/	-5.2%	7.2%	3.2%	-3.7%
O=C(C[n+]1ccc(-c2cc(C(=O)Nc3cccc(C(F)(F)F)c3)c3ccccc3n2)cc1)c1cccc([N+](=O)[O-])c1	-26.9	0.0%	23.1µM*	?	?	-27.5%
O=C(C1=COCCO1)N1CCN(c2nc3ccc([N+](=O)[O-])cc3s2)CC1	1.7	14.6%	5.17µM*	-1.9%	9.2µM*	2.8%
COc1cccc(CC2(CO)CCCN(Cc3ccccc3Cl)C2)c1 (stereo not drawn)	-0.3	-15.5%	?	-7.6%	?	-5.4%
COc1ccccc1NCc1nnc2n1CCCCC2	/	/	1.7%	/	-0.8%	/
Cc1ccc(Cn2c(C(=O)O)c(CNCCc3ccco3)c3ccc(C)cc32)cc1	/	/	-17.7%	/	-23.5%	/
